# Pf apPOL block: Pf-apPOL DNA polymerase inhibition | Recombinant Pf-apPOL, molecular beacon fluorescence, 1.5 h | inhibition, % at 10 µM | actives 0.25% (n = 210,000) | AID 1794808
# mHTT-CaM PPI inh: disrupts binding of mutant huntingtin to calmodulin; actives 3.6% (n = 190,000); AlphaScreen His-mHTT/GST-CaM binding, luminescence; inhibition, % at 15 µM; P42858;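 note: 0% = both proteins with DMSO and 100% = one protein alone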
# * = called active by the depositor; i = inactive; / = not tested or not shown. Hits are enriched below; roughly 3.6% of the tested compounds scored in any of these assays. Cut-off read from the data, not from the text of the source: active = inhibition above about 50%; inactive = the rest.
SMILES,Pf apPOL block,mHTT-CaM PPI inh
O=C(CCSc1ccccc1)NCC1CCN(Cc2cccs2)CC1,0.3,-4.2
Cc1noc(C)c1C1CCCN1C(=O)c1cc(C2CC2)on1 (stereo not drawn),-3.3,-6.2
Cc1ccc(-c2csc(Nc3ccccn3)n2)cc1C,4.1,25.6
COc1ccc(OC)c(NC(=O)CCN2CCCC2)c1,-1.1,4.9
N#C/C(=C\c1ccc(-c2ccccc2[N+](=O)[O-])o1)c1nn(CCO)c(N)c1C#N,-5.9,72.4*
COc1ccc(C2C3=C(CC(C)(C)CC3=O)OC3=C2C(=O)CC(C)(C)C3)cc1OC,2.0,-2.7
COc1ccc(Cl)cc1C(=O)N1CCc2c(nc3cc(-c4ccccc4)[nH]n3c2=O)C1,-5.8,40.8
Cc1cc2nc(CN3CCN(c4cccc(Cl)c4)CC3)c(=O)[nH]c2cc1C,-0.5,-6.7
O=C(c1ccc(N2CCNC(c3ccccc3)C2)nc1)N1CCCC1 (stereo not drawn),-3.5,7.4
O=C(CCCn1nc(-c2ccco2)ccc1=O)NCc1cccnc1,1.2,1.5
COc1ccc(NS(=O)(=O)c2cc(C(=O)O)ccc2Br)cc1,15.6,-4.7
C=CCSc1nnc2c(n1)OC(c1ccccn1)Nc1ccccc1-2 (stereo not drawn),-2.1,-7.0
O=[N+]([O-])c1cc(C=Nc2ccc3nc(-c4ccccc4)[nH]c3c2)c(O)c([N+](=O)[O-])c1,-3.6,19.0
CCOc1cccc2c1OC(c1cc(OC)c(OC)c(OC)c1)N1N=C(c3ccco3)CC21 (stereo not drawn),-20.0,47.0
Cn1nc(-c2nc(-c3cccc(F)c3)no2)c2c1CCN(C(=O)c1ccco1)C2,-8.0,31.0
Cc1ccc(CNC(=O)c2cc(NC(=O)C(C)C)cc3nc(C)ccc23)cc1,28.0,19.3
CCOC(=O)C1CCN(CC(N)=S)CC1,-10.3,-0.9
OCCCn1c(-c2ccc(F)cc2)csc1=Nc1ccc(Cl)cc1,-3.8,87.0*
CCN(C)c1nc(-c2cccc(F)c2F)c2c(N)n(-c3cccc(F)c3)nc2n1,-2.3,35.4
CC(=O)c1cccc(Nc2nc(-c3ccc(Cl)c(Cl)c3)cs2)c1,1.2,2.7
O=C1C(=Cc2cc3cc(Br)ccc3o2)Oc2c1ccc(O)c2CN1CCN(CCO)CC1,1.1,60.2*
Cc1ccc(C2=NN(C(=O)CN(C)C(=O)NC(C)C)C(c3ccccc3)C2)cc1C (stereo not drawn),-0.2,51.5*
CC(C)CC(NC(=O)C(C)Nc1c2ccccc2nc2ccccc12)C(=O)O (stereo not drawn),-1.7,65.0*
CSc1scc2c1C(=O)C(=CN(C)C)CC2,93.0*,/
O=C(CN1CCCCC1c1nc(-c2cccc(F)c2)no1)NCc1ccc(F)cc1 (stereo not drawn),6.1,-3.5
SMILES,Pf apPOL block,mHTT-CaM PPI inh
O=C(c1ccc(Cl)s1)N1CCCN(c2nnc3ccccn23)CC1,-4.6,0.3
NCCNc1ccc([N+](=O)[O-])cc1,-1.2,11.5
COc1ccc(S(=O)(=O)N2CC=C(c3cn(C)c4ncccc34)CC2)cc1Cl,-2.0,6.9
Cc1[nH]nc(SCC(=O)Nc2cc(Br)ccc2O)c1[N+](=O)[O-],0.7,52.0*
COc1ccc(C2=CC(c3cc(OC)c(OC)c(OC)c3)n3ncnc3N2)cc1 (stereo not drawn),-1.9,11.0
COc1ccc(-c2cn3c(CCC(=O)Nc4nnc(C)s4)csc3n2)cc1,-7.1,8.0
CCOC(=O)CC[C@H]1CC[C@]2(CCCN(C(=O)c3ccno3)C2)O1,-2.6,78.3*
S=c1[nH]nc(CN2c3ccccc3Sc3ccccc32)n1-c1ccccc1,-6.7,/
Cc1cccc(NC(=O)COc2c(C)cc(Cl)cc2Cl)n1,58.3*,-8.3
Cc1[nH]nc(SCC(=O)Nc2cccc(Cl)c2)c1[N+](=O)[O-],4.3,5.0
O=C(Nc1nnc(CSCc2ccc(Cl)cc2Cl)s1)Nc1ccccc1F,-9.8,-7.3
CC1(C(=O)NC2CCCCCC2)CCC(=O)N1Cc1ccccc1Cl (stereo not drawn),-0.4,2.8
COc1ccc(C)cc1Nc1nc(C)nc2sc(C)cc12,-18.2,-7.0
Cc1cc2c(cc(C(=O)NCc3ccccn3)n2CC(C)C)s1,-12.9,69.5*
COc1ccc(N2CCN(Cc3nc4cc(Cl)c(Cl)cc4[nH]c3=O)CC2)cc1,0.1,52.9*
Cc1csc(NC(=O)c2ccc(N3CCCC3)nn2)n1,-3.7,72.3*
COc1ccc(CCn2c(SCC#N)nc3ccccc3c2=O)cc1OC,-0.1,0.0
CCOc1ccc(NC(=O)N2CCc3cn(C)c4cccc(c34)C2)cc1,-5.2,26.2
CCC(Sc1nnnn1-c1ccccc1)C(=O)Nc1nc2ccccc2s1 (stereo not drawn),-6.3,51.5*
Cc1ccc(F)cc1S(=O)(=O)N1CCC2(C1)NCc1ccccc1NC2=NC(C)(C)C (stereo not drawn),-1.7,69.6*
CCS(=O)(=O)c1ccc(-c2nnc(NC(=O)Nc3cccs3)o2)cc1,10.8,6.7
CC1=C(C(=O)Nc2cccnc2)C(c2cccnc2)n2nc(SCc3ccccc3)nc2N1 (stereo not drawn),-0.5,3.0
Cc1cc(=O)n2[nH]c(-c3ccc(Cl)cc3)nc2n1,-1.4,4.0
COc1ccc(C2CC(c3cccc(C)c3)=NN2C(=O)CN2CCOCC2)cc1 (stereo not drawn),-2.6,65.7*
O=[N+]([O-])c1ccc(SC2=NCCS2)c([N+](=O)[O-])c1,-0.9,/
SMILES,Pf apPOL block,mHTT-CaM PPI inh
Cc1ccnc(NC(=O)c2cccc(Cl)c2)c1,-6.2,-12.0
COc1ccc(OC)c(CNc2ccc([N+](=O)[O-])cc2C)c1,5.4,50.7*
COc1ccc(C(=O)N2CCc3c(c(C(=O)NCc4ccccc4)nn3C)C2)c(OC)c1,-9.9,51.4*
C=C1CCN([C@@H](CC(C)C)C(=O)Nc2nc3ccc(Cl)cc3s2)S(=O)(=O)c2ccccc21,-4.3,94.2*
Cc1oc(C2CCN(C(=O)C3CCCO3)CC2)nc1C(=O)N1CCOCC1 (stereo not drawn),1.8,-1.9
COc1ccc(CC(=O)Nc2ccc3ncnc(N4CCCCC4)c3c2)cc1Cl,0.8,55.4*
CC(C)c1c(C(=O)N2CCN(C)CC2)c(C2CC2)nn1-c1ccccc1,-1.3,5.0
Cc1ccc(NC(=O)N2CC3CCCN3c3ccccc32)cc1C (stereo not drawn),2.9,84.1*
Cc1ccc(Nc2c(-c3nc(C)no3)cnc3nc(C)ccc23)c(C)c1,2.9,43.8
COc1ccc(NC(=O)CC2Nc3cc(C)c(C)cc3NC2=O)cc1Cl (stereo not drawn),5.9,14.6
CCN(CC)c1ccc(/C=C(\C#N)c2[nH]nc(N)c2C#N)c(OC)c1,0.0,60.4*
CCOCCCN1COc2ccc3c(=O)c(Oc4ccccc4OCC)coc3c2C1,2.2,0.0
Cc1noc(-c2nn(C)c3c2CN(C(=O)Nc2ccc(Cl)cc2)CC3)n1,1.4,58.3*
CN(C)c1nc(/C(N)=N\O)nc(N(C)C)n1,/,i
COc1ccccc1NC(=O)N1CCC2(CC1)NC(=O)c1ccc(Cl)cc1N2C,-2.4,-4.0
O=C(Nc1nccs1)c1ccc2c(c1)OCO2,-10.8,-4.3
Cn1cccc1C(=O)N1CCC(CCOc2ccccc2)CC1,-7.3,57.5*
COc1ccc2c(c1)-c1c(ssc1=S)C(C)(C)N2,/,88.5*
